Laboratory results from PubChem BioAssay (NCATS).
“And” between values parts separate entries of the source, which are not always exact repeats. Equal values may be shown once. Results filed as inconclusive are left out. The source made the active and inactive calls. Unless noted, calls follow the shape of the full dose curve.

Legend:
[1] = molecular target: Estrogen receptor (Homo sapiens) (UniProt P03372); assay: qHTS assay for small molecule agonists of estrogen receptor alpha signaling (AID 588514);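 also: 0% = vehicle only and 100% = reference agonist; nearly all actives have a fitted effect of over 70% in size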
Procedure, shortened: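 ER-alpha-UAS-bla GripTite HEK 293 cells in medium with 2% charcoal/dextran-treated FBS were treated with compound titrations at 37 C for 18 hrs; beta-lactamase reporter read by CCF4 fluorescence after 2 hrs at RT.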

[2] = qHTS assay for small molecule antagonists of peroxisome proliferator-activated receptor delta signaling (AID 588535); conditions: HEK293T PPARd-UAS-bla, beta-lactamase FRET ratio, 18 h; 460 nm channel;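 also: cells co-treated with a PPAR-delta agonist as stimulator during compound exposure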
Procedure, shortened: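 Cells were seeded at 4000 per well in assay medium containing 2% charcoal/dextran FBS and held 5 hrs at 37 C. Compounds were then added for 18 hrs. CCF4 substrate was applied for 2 hrs at room temperature before fluorescence reading.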

[3] = molecular target: Vitamin D3 receptor (Homo sapiens) (UniProt P11473); assay: qHTS assay for small molecule antagonists of vitamin D receptor signaling (AID 588541);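 also: receptor activated by calcitriol during compound treatment; series mostly up to about 77 µM; % is scaled to controls: 0 for no effect and ±100 for the full control effect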
Procedure, shortened: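 VDR-UAS-bla HEK293T cells in 2% charcoal-stripped FBS were stimulated with 1-alpha,25-dihydroxyvitamin D3 (3 nM final) plus compound for 16 h at 37 C. The beta-lactamase CCF4 readout was normalized to 50 nM agonist and DMSO, and Hill fits gave IC50.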

[4] = molecular target: Vitamin D3 receptor (Homo sapiens) (UniProt P11473); assay: qHTS assay for small molecule agonists of vitamin D receptor signaling (AID 588543);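 also: 0% = DMSO basal and 100% = reference agonist control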
Procedure, shortened: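 Reporter cells (HEK293T, VDR-UAS-bla) were seeded in medium with 2% charcoal-stripped serum and incubated 5 h, then compounds in concentration series were added for 16 h at 37 °C. Stimulation was scaled between DMSO basal and 50 nM 1α,25-dihydroxyvitamin D3.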

[5] = qHTS assay for small molecule agonists of retinoid X receptor alpha signaling (AID 588544); conditions: HEK293T RXRa-UAS-bla, beta-lactamase reporter, 18 h; 530 nm emission;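 as to activation: 0% = DMSO basal wells and 100% = reference agonist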
[6] = molecular target: Retinoic acid receptor RXR-alpha (Homo sapiens) (UniProt P19793); assay: as above
[7] = molecular target: Thyroid hormone receptor beta (Homo sapiens) (UniProt P10828); assay: qHTS assay for small molecule agonists of thyroid hormone receptor beta signaling (AID 588545);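 also: 0% = DMSO only and 100% = 10 nM T3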
Procedure, shortened: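 Efficacy and EC50 values derive from Hill fits of qHTS titration data, normalized to 10 nM T3 and DMSO-only wells. HEK 293 reporter cells were stimulated for 18 hrs at 37 C, with beta-lactamase activity measured by CCF4 fluorescence.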

[8] = qHTS assay for small molecule antagonists of retinoid X receptor alpha signaling (AID 588546; active = well fitted inhibition curve with a large enough effect in the signal ratio, with a control signal flat, not every such curve was filed as active; the % refers to the signal ratio;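 also: cells stimulated with 9-cis-retinoic acid as agonist; % is scaled to controls: 0 for no effect and ±100 for the full control effect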); conditions: HEK293T RXRa-UAS-bla, beta-lactamase ratio, antagonist mode; measured here: W530 green channel, cytotoxicity proxy
Procedure, shortened: (§1)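 Beta-lactamase reporter inhibition, read as CCF4 fluorescence ratio (ex 405, em 460/530 nm) after 2 h at RT. HEK293T UAS-bla cells, 2500/well, were stimulated with 9-cis-RA at 500 or 100 nM final alongside test compound for 18 h at 37 C.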

[9] = molecular target: Retinoic acid receptor RXR-alpha (Homo sapiens) (UniProt P19793); assay: as above; conditions: HEK293T RXRa-UAS-bla, beta-lactamase ratio, antagonist mode
Procedure, shortened: as §1

[10] = qHTS assay for small molecule activators of the nuclear factor-kappa B (NF-kB) signaling pathway (AID 651749; active = well fitted activation curve with a large enough effect in the signal ratio; the % refers to the signal ratio; also: series mostly up to about 77 µM; % of control where 0% means no effect); conditions: NF-kB-bla ME-180 cells, beta-lactamase FRET ratio, 16 h; activation: stronger effect = higher value
Procedure, shortened: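 Incubation lasted 16 hr at 37C in 5% CO2 after 23 nL compound addition to ME-180 NF-kB-bla cells. Activation appears as beta-lactamase-mediated FRET loss.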

[11] = qHTS assay for environmental chemicals that activate the Aryl hydrocarbon Receptor (AhR) signaling pathway (AID 651777; active = well fitted curve in the direction sought with a large enough effect; an effect the other way counts as inactive or inconclusive; also: nearly all actives have a fitted effect of over 15% in size; also: potency is read from the fitted curve at half-maximal effect; as to activation: % of control where 0% means no effect); conditions: 1A2-DRE human hepatoma cells, luciferase, 24 h; activation: stronger effect = higher value
Procedure, shortened: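 Quantitative HTS in stably transfected human liver-derived cells whose luciferase gene sits downstream of the CYP1A2 promoter and dioxin response element. After 24 hr exposure at 37 C, One-Glo luminescence was measured.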

[12] = molecular target: Peroxisome proliferator-activated receptor alpha (Homo sapiens) (UniProt Q07869); assay: qHTS assay for small molecule agonists of the peroxisome proliferator-activated receptor alpha (PPARalpha) signaling pathway (AID 651778; active = well fitted curve in the direction sought with a large enough effect; an effect the other way counts as inactive or inconclusive; also: % of control where 0% means no effect); conditions: PathHunter PPARalpha complementation, chemiluminescence, 6 h; max response: stronger effect = higher value
Procedure, shortened: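 Enzyme-fragment complementation assay in which ligand-bound PPARalpha translocates and forms an active enzyme that generates chemiluminescence. Cells were plated overnight, exposed to compound for 6 hr at 37 C, and then given detection reagent for 60 min at room temperature.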

[13] = qHTS assay for small molecule agonists of the antioxidant response element (ARE) signaling pathway measured by Nrf2-dependant transcriptional activity (AID 720636; active = well fitted curve in the direction sought with a large enough effect in the repeat runs; an effect the other way counts as inactive or inconclusive; also: % of control where 0% means no effect)
Procedure, shortened: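 Quantitative HTS format in HepG2 cells stably expressing an ARE-luciferase reporter; 16 hr compound treatment at 37 C, luciferase signal detected with ONE-Glo.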

[14] = qHTS assay for small molecule agonists of the antioxidant response element (ARE) signaling pathway measured by Nrf2-dependant transcriptional activity - cell viability counter screen (AID 720653; active = well fitted curve in the direction sought with a large enough effect in the repeat runs; an effect the other way counts as inactive or inconclusive; also: % is scaled to controls: 0 for no effect and ±100 for the full control effect); conditions: ARE-bla HepG2 viability, CellTiter-Glo ATP luminescence, 16 h; max response: stronger effect = lower value
Procedure, shortened: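 ARE-bla HepG2 cells treated with compounds for 16 h at 37C; this counter screen measures viability as intracellular ATP by CellTiter-Glo luminescence after 30 min at room temperature.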

[15] = qHTS assay for cell viability of HEK293 cells (AID 743288; active = well fitted curve in the direction sought with a large enough effect; an effect the other way counts as inactive or inconclusive; also: % is scaled to controls: 0 for no effect and ±100 for the full control effect; nearly all actives have a fitted effect of over 50% in size); conditions: ATP luminescence (CellTiter-Glo), 18 h; max response: stronger effect = lower value
Procedure, shortened: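 HEK293 parental, 2,000 cells/well; ≥5 h pre-incubation 37 C; pintool compound addition; 18 h, 37 C; CellTiter-Glo 30 min RT; luminescence read.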

[16] = qHTS assay for cell viability of the p53RE-bla HCT-116 cell line (AID 743292; active = well fitted curve in the direction sought with a large enough effect; an effect the other way counts as inactive or inconclusive; also: % is scaled to controls: 0 for no effect and ±100 for the full control effect; nearly all actives have a fitted effect of over 55% in size)
Procedure, shortened: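 Viability of compound-treated p53RE-bla HCT-116 cells is taken from ATP-dependent luciferase luminescence. Treatment lasts 16 h at 37 C after a 5 h settling period; detection follows 30 min at room temperature.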

[17] = molecular target: Nuclear receptor subfamily 1 group I member 2 (Rattus norvegicus) (UniProt Q9R1A7); assay: qHTS assay for small molecule activators of the rat pregnane X receptor (rPXR) signaling pathway (AID 651751; call rule not given here; also: 0% is about no effect); conditions: rPXR reporter cells, luciferase (One-Glo), 24 h
[18] = qHTS assay for small molecule activators of the human pregnane X receptor (PXR) signaling pathway (AID 720659; call rule not given here; also: 0% is about no effect)
[19] = molecular target: Estrogen receptor (Homo sapiens) (UniProt P03372); assay: qHTS assay for small molecule antagonists of estrogen receptor alpha signaling (AID 588513; active = well fitted curve in the direction sought with a large enough effect in the signal ratio, with a control signal flat, not every such curve was filed as active; the % refers to the signal ratio; also: % is scaled to controls: 0 for no effect and ±100 for the full control effect)
Procedure, shortened: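 Fluorescence from CCF4 substrate after 2 h at room temperature gave reporter activity; cells had been exposed to compound and 0.5nM 17-beta-estradiol for 18 h at 37 C. Hill-equation fitting yielded IC50 and maximal response.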

[20] = molecular target: Thyroid hormone receptor beta (Homo sapiens) (UniProt P10828); assay: qHTS assay for small molecule antagonists of thyroid hormone receptor beta signaling (AID 588547; active = well fitted inhibition curve with a large enough effect in the signal ratio, with a control signal flat, not every such curve was filed as active; the % refers to the signal ratio); conditions: TR-UAS-bla HEK293, beta-lactamase ratio, antagonist mode, 18 h
Procedure, shortened: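 TR-UAS-bla GripTite HEK293 cells in 2% charcoal/dextran FBS medium; compounds 0.59 nM to 92 uM with T3 at 0.4nM final, 18 h at 37 C. Beta-lactamase read by CCF4 fluorescence (460/530 nm); Hill fits gave IC50 and efficacy.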

Sequence of Peroxisome proliferator-activated receptor alpha (Homo sapiens) (Q07869 whole entry, looked up, the tested form may be a part): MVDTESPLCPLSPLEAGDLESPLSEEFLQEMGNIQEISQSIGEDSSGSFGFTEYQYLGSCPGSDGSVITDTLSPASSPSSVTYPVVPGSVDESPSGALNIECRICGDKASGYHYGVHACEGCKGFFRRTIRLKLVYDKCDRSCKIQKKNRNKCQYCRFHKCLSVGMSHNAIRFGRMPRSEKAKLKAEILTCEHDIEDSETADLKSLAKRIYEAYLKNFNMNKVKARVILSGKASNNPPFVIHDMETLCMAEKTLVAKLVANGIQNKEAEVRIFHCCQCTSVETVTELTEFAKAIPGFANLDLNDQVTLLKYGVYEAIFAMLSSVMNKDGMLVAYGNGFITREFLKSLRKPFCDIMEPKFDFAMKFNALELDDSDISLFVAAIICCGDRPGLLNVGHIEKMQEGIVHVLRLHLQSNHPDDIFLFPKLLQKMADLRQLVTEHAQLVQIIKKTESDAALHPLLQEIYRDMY
Sequence of Retinoic acid receptor RXR-alpha (Homo sapiens) (P19793 whole entry, looked up): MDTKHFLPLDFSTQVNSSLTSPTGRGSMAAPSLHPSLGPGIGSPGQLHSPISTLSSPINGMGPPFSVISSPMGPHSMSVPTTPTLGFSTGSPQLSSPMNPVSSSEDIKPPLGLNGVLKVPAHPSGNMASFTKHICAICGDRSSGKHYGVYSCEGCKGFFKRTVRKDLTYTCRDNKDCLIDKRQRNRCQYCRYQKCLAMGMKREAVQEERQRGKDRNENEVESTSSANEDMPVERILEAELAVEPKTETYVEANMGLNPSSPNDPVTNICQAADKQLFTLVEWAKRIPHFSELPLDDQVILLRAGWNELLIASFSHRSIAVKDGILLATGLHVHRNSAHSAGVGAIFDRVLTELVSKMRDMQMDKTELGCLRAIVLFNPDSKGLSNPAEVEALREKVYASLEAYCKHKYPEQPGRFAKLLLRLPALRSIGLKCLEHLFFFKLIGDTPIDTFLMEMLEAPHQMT
Sequence of Thyroid hormone receptor beta (Homo sapiens) (P10828 whole entry, looked up): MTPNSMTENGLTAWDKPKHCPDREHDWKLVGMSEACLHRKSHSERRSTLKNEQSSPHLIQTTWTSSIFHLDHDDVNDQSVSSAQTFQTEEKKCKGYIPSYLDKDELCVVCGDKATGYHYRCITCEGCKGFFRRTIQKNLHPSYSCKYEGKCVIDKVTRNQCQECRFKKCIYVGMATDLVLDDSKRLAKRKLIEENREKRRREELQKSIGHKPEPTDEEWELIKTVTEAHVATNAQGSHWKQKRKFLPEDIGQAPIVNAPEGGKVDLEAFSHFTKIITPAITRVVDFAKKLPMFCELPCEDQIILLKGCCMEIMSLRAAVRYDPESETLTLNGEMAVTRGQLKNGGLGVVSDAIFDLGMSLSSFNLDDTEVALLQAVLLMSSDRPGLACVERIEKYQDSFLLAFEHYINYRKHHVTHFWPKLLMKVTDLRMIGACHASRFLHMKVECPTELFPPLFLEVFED
Sequence of Estrogen receptor (Homo sapiens) (P03372 whole entry, looked up): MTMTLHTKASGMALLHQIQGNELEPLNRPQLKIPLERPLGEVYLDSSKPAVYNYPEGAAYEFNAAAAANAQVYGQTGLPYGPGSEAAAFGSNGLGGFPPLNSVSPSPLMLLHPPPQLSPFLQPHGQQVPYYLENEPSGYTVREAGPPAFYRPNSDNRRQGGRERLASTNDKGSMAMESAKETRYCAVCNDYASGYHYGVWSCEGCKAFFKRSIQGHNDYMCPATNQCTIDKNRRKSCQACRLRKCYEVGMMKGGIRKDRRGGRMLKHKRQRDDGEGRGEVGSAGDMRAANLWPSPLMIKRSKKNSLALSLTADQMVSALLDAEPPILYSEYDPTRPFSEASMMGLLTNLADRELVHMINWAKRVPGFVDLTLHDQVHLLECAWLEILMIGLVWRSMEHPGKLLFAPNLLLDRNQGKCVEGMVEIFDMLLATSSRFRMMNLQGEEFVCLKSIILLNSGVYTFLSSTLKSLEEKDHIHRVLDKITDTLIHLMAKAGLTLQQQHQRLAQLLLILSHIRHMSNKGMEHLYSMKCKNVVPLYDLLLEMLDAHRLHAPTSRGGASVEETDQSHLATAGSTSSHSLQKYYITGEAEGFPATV
Sequence of Nuclear receptor subfamily 1 group I member 2 (Rattus norvegicus) (Q9R1A7 whole entry, looked up): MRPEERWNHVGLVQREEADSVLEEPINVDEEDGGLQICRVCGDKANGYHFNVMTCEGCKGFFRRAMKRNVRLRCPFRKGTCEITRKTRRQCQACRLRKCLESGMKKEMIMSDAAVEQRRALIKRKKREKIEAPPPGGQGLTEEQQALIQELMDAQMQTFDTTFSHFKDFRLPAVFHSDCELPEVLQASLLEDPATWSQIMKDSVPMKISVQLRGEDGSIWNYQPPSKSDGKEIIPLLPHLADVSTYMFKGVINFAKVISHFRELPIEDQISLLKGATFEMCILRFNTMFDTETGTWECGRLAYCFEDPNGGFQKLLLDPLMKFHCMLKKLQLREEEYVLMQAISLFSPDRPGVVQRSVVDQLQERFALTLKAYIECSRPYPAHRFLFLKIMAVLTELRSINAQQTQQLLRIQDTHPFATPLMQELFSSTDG
Sequence of Vitamin D3 receptor (Homo sapiens) (P11473 whole entry, looked up): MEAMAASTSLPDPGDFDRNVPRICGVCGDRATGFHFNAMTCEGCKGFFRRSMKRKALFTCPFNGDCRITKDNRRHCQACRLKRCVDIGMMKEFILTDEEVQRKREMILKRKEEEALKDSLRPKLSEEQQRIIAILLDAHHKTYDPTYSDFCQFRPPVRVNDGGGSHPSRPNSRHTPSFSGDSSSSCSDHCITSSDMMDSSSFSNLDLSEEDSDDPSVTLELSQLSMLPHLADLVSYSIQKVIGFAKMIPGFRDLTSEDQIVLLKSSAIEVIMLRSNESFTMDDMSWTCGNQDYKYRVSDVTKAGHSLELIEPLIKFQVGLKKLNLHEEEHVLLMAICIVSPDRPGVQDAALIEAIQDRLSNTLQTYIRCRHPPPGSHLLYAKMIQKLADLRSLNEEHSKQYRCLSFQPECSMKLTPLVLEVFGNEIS

CSc1ccc(Cl)cc1
24.7%: max response [2]
inactive: Potency [1] | Potency [3] | outcome [4] | Potency [6] | Potency [7] | max response [9] -2.56% | activation [10] -1.66% | activation [11] -3.53% | max response [12] -0.0243% | Potency [13] | max response [14] -9.05% | max response [15] -19.5% | Potency [16] | max response [17] -1.44% | outcome [18]
8.86%: max response [5]
18.6%: max response [8]

CCCCCCCCCCCCCCO
-4.48%: max response [5]
inactive: Potency [19] | Potency [1] | Potency [3] | outcome [4] | Potency [6] | Potency [7] | max response [9] 6.98% | activity change % (negative = inhibition) [20] 8.79% | activation [10] 0.681% | activation [11] 0.688% | max response [12] 6.84% | Potency [13] | max response [14] 4.22% | max response [15] -0.0211% | Potency [16] | max response [17] 0.238% | outcome [18]
-1.57%: max response [8]

OCCC(F)(F)C(F)(F)C(F)(F)C(F)(F)C(F)(F)C(F)(F)C(F)(F)C(F)(F)F
-9.21%: max response [2]
inactive: Potency [19] | Potency [3] | outcome [4] | Potency [6] | max response [9] -9.11% | activation [10] 1.52% | activation [11] 0.162% | max response [12] 0.874% | Potency [13] | max response [14] -8.07% | max response [15] -9.6% | Potency [16] | max response [17] -1.29%
-23.4%: max response [5]
-18.9%: max response [8]

C=C(C)C(=O)OCCC[Si](OC)(OC)OC
inactive: Potency [19] | Potency [6] | Potency [7] | max response [9] -21.4% | activity change % (negative = inhibition) [20] 2.39% | activation [10] -3.72% | activation [11] -2.37% | Potency [13] | max response [15] -1.87% | Potency [16] | max response [17] -1.68%
-3.97%: max response [8]
51.6%: max response [2]
-14.5%: max response [5]

NCCCCCCCCCCC(=O)O
0.715%: max response [2]
-7.72%: max response [5]
inactive: Potency [19] | Potency [3] | outcome [4] | Potency [6] | activity change % (negative = inhibition) [20] -1.93% | activation [10] -0.282% | activation [11] 6.19% | max response [12] -1.64% | max response [14] -2.31% | max response [15] -12% | Potency [16] | max response [17] 1.01%

CCCCCc1ccc(N)cc1
-0.233%: max response [5]
inactive: Potency [19] | Potency [3] | outcome [4] | Potency [6] | Potency [7] | max response [9] -25% | activity change % (negative = inhibition) [20] 0.338% | activation [10] 1.37% | max response [12] -1.26% | Potency [13] | max response [14] 5.18% | max response [15] -6.55% | Potency [16] | max response [17] 1.5% | outcome [18]
19.2%: max response [2]
-8.57%: max response [8]

CCCCCCCCCc1ccccc1
1.13%: max response [2]
inactive: Potency [1] | Potency [3] | Potency [6] | Potency [7] | max response [9] 2.35% | activity change % (negative = inhibition) [20] 0.977% | activation [10] -0.21% | activation [11] 0.637% | max response [14] 4.47% | max response [15] 2.81% | Potency [16] | max response [17] 1.1% | outcome [18]
-8.55%: max response [5]
-10.2%: max response [8]

Cc1ccc(N=Nc2c(O)ccc3ccccc23)c([N+](=O)[O-])c1
-4.75%: max response [8]
active: Potency [11] 17.8 µM
inactive: Potency [1] | Potency [3] | outcome [4] | Potency [6] | Potency [7] | max response [9] -0.783% | activity change % (negative = inhibition) [20] -2.29% | activation [10] -0.237% | max response [12] 0.597% | max response [14] -11.8% | max response [15] -2.16% | Potency [16] | max response [17] 5.08%
39.9%: max response [2]
-14.3%: max response [5]

CCCCCCCCCCCO
-7.63%: max response [2]
-10.8%: max response [5]
inactive: Potency [19] | Potency [1] | Potency [3] | outcome [4] | Potency [6] | Potency [7] | activity change % (negative = inhibition) [20] 9.58% | activation [10] 0.0542% | activation [11] -0.0375% | Potency [13] | max response [14] 3.39% | max response [15] 4.45% | Potency [16] | max response [17] 2%

Cc1ccc(Cl)cc1Cl
inactive: Potency [19] | Potency [3] | outcome [4] | Potency [7] | max response [9] -30.4% | activity change % (negative = inhibition) [20] -1.13% | activation [10] -1.58% | activation [11] 1.78% | max response [12] -0.243% | Potency [13] | max response [15] -8.46% | Potency [16] | max response [17] 1.69% | outcome [18]
-6.55%: max response [8]

C=CC(=O)NC(C)(C)CS(=O)(=O)O
6.06% and 6.67%: max response [8]
15.1% and -58.6%: max response [2]
inactive: Potency [19] | Potency [1] | Potency [3] | outcome [4] | Potency [6] | max response [9] -8.43% and -30.3% | activity change % (negative = inhibition) [20] 13.1% and 23.4% | activation [10] -1.64% and -0.911% | activation [11] 1.15% and -0.952% | max response [12] 2.58% and -1.53% | Potency [13] | max response [14] -6.76% and -9.12% | max response [15] -20.6% and -8.34% | Potency [16] | max response [17] -5.7% and -3.87% | outcome [18]
-14.1% and -12.4%: max response [5]

CCC(=O)C1C(=O)CC(C(=O)O)CC1=O (stereo not given)
-10.4%: max response [5]
inactive: Potency [19] | Potency [3] | outcome [4] | Potency [6] | Potency [7] | activation [10] 0.776% | activation [11] -0.512% | max response [12] 1.2% | Potency [13] | max response [14] 14.2% | max response [17] -8.49% | outcome [18]
